The supplement of paper PMC10849652
Targets with a hit are over-represented here; the source holds about 7,900 in all. About 0.6% of all pairs of compound and target were hits.

Tests used:
Test in all cases: log2 fold change, soluble protein after heating vs DMSO (PISA); higher = thermal stabilisation; K562 cells, 10 uM, 30 min; active = over 0.2 and 3.5 SD of the protein, either way, in both replicates (recomputed)
[1] = compound: CS(=O)(=O)c1ccc(-c2cnc(N)c(C(=O)Nc3ccccc3)n2)cc1
In short: (§1)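 K562 cells at 2×10^6 cells/mL were exposed to 10 μM compound for 30 min, then aliquots were heated for 3 min across 48°C-58°C, pooled, and extracted in PBS containing 0.5% NP-40 at 4°C. The supernatant after 21,000xg for 90 min was taken as soluble protein and measured by TMTpro 16plex LC-MS/MS with channel sums equalised. Thermal stability is reported relative to control samples, with values from duplicates. Fold changes are given on a log2 scale.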

[2] = compound: C[C@@H](Oc1cc(-c2cnn(C3CCNCC3)c2)cnc1N)c1c(Cl)ccc(F)c1Cl [crizotinib]
In short: as §1

[3] = compound: C[C@@H]1COCCN1C2=NC(=NC(=C2)C3(CC3)S(=O)(=O)C)C4=C5C=CNC5=CC=C4
In short: as §1

[4] = compound: C[C@H](C1=CC=C(C=C1)C(=O)NC2=C3C=CNC3=NC=C2)N
In short: as §1

[5] = compound: C[C@H](Nc1ncnc2nc[nH]c12)c1cc2cccc(Cl)c2c(=O)n1-c1ccccc1 [duvelisib]
In short: as §1

[6] = compound: Cc1cc(Nc2cc(CN3CCOCC3)c3nc(C)c(Cc4ccc(Cl)cc4F)n3n2)n[nH]1 [gandotinib]
In short: as §1

[7] = compound: Cc1cc(Nc2cc(N3CCN(C)CC3)nc(Sc3ccc(NC(=O)C4CC4)cc3)n2)n[nH]1 [tozasertib]
In short: as §1

[8] = compound: Cc1cc(SCc2sc(-c3ccc(C(F)(F)F)cc3)nc2C)ccc1OCC(=O)O
In short: as §1

[9] = compound: Cc1ccc(-n2nc(C(C)(C)C)cc2NC(=O)Nc2ccc(OCCN3CCOCC3)c3ccccc23)cc1 [doramapimod]
In short: as §1

[10] = compound: Cc1ccc(C(=O)N(CCCN)[C@@H](c2nc3cc(Cl)ccc3c(=O)n2Cc2ccccc2)C(C)C)cc1 [ispinesib]
In short: as §1

[11] = compound: Cc1ccc(NC(=O)c2ccc(CN3CC[C@H](N(C)C)C3)c(C(F)(F)F)c2)cc1Nc1nccc(-c2cncnc2)n1 [bafetinib]
In short: as §1

[12] = compound: Cc1cccc(CC(=O)N2CCc3c2ccc(-c2cn(C)c4ncnc(N)c24)c3F)n1
In short: as §1

[13] = compound: Cc1cn(-c2cc(NC(=O)c3ccc(C)c(Nc4nccc(-c5cccnc5)n4)c3)cc(C(F)(F)F)c2)cn1 [nilotinib]
In short: as §1

[14] = compound: Cc1nc(Nc2n[nH]c3c2CN(C(=O)N[C@H](CN(C)C)c2ccccc2)C3(C)C)c2sccc2n1
In short: as §1

[15] = compound: Cc1nc(Nc2ncc(C(=O)Nc3c(C)cccc3Cl)s2)cc(N2CCN(CCO)CC2)n1 [dasatinib]
In short: as §1

[16] = compound: Cc1ncc(-c2ccnc(Nc3ccc(S(C)(=O)=O)cc3)n2)n1C(C)C
In short: as §1

[17] = compound: Cn1cc(-c2ccc3c(c2)CCN3C(=O)Cc2cccc(C(F)(F)F)c2)c2c(N)ncnc21
In short: as §1

[18] = compound: Cn1cc(-c2ccc3nnc(C(F)(F)c4ccc5ncccc5c4)n3n2)cn1
In short: as §1

[19] = compound: Cn1cncc1[C@@](N)(c1ccc(Cl)cc1)c1ccc2c(c1)c(-c1cccc(Cl)c1)cc(=O)n2C [tipifarnib]
In short: as §1

[20] = compound: FC(F)(F)c1ccc(/C=C/c2nc(COc3ccc(CCCCn4ccnn4)cc3)co2)cc1 [mubritinib]
In short: as §1

Measured: log2 fold change

SEC23A (UniProt Q15436)
UniProt Q15436, sequence (Q15436 whole entry, looked up): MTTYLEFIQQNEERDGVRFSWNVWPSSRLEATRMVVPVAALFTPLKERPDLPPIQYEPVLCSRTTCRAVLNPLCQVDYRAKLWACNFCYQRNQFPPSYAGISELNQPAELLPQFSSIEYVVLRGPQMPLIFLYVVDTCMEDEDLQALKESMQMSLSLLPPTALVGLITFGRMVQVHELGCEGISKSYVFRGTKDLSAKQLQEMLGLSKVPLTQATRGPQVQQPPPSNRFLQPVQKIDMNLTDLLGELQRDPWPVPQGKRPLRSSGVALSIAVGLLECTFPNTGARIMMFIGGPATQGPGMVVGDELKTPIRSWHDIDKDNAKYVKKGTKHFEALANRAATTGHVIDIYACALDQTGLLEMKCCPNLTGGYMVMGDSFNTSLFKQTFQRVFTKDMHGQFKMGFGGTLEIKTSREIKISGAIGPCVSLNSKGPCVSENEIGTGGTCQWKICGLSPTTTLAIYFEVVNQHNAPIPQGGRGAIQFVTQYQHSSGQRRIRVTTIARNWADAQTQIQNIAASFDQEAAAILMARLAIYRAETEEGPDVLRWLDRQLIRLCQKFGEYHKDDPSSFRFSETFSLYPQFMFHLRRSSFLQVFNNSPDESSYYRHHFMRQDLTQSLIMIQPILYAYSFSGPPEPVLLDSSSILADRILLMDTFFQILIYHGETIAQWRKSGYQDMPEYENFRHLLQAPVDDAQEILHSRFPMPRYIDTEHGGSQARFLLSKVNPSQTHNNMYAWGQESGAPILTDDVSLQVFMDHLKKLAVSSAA
inactive: [1] 0.001 | [2] -0.016 | [3] 0.061 | [4] -0.102 | [5] 0.017 | [6] -0.109 | [7] 0.021 | [8] 0.03 | [9] -0.092 | [10] 0.023 | [11] -0.011 | [12] 0.024 | [13] -0.012 | [14] 0.014 | [15] -0.07 | [16] -0.009 | [17] -0.018 | [18] -0.052 | [19] -0.013 | [20] -0.002

RHOXF2 (UniProt Q9BQY4)
UniProt Q9BQY4, sequence (Q9BQY4 whole entry, looked up): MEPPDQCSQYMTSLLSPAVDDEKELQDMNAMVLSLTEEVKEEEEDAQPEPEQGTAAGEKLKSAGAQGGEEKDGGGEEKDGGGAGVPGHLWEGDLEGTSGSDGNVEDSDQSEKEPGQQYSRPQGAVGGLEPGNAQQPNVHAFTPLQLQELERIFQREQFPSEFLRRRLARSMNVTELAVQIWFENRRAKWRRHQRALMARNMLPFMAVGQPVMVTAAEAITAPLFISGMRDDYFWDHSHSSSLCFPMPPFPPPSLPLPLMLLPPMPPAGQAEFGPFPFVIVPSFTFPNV
inactive: [1] 0.027 | [2] 0.001 | [3] 0.073 | [4] 0.018 | [5] 0.04 | [6] -0.045 | [7] -0.029 | [8] -0.092 | [9] 0.008 | [10] 0.009 | [11] -0.05 | [13] 0.009 | [14] -0.007 | [15] 0.053 | [16] -0.058 | [17] 0.008 | [18] -0.035 | [19] 0.048 | [20] 0.06
active: [12] -0.215

RNASET2 (UniProt O00584)
UniProt O00584, sequence (O00584 whole entry, looked up): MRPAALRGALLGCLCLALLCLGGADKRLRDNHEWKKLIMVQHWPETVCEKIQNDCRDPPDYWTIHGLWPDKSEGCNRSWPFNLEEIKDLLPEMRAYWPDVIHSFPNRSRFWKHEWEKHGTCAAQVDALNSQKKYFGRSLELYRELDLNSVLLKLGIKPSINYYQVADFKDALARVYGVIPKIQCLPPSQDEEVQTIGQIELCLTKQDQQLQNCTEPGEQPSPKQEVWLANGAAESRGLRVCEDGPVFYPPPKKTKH
inactive: [1] 0.033 | [3] 0.027 | [4] 0.08 | [5] 0.045 | [6] 0.01 | [7] -0.011 | [8] -0.037 | [9] -0.013 | [10] -0.149 | [12] -0.006 | [13] 0.016 | [14] -0.002 | [15] -0.031 | [16] -0.034 | [17] -0.065 | [18] 0.027 | [19] 0.067 | [20] 0.021
active: [2] -0.35 | [11] -0.261

RNASEH2A (UniProt O75792)
UniProt O75792, sequence (O75792 whole entry, looked up): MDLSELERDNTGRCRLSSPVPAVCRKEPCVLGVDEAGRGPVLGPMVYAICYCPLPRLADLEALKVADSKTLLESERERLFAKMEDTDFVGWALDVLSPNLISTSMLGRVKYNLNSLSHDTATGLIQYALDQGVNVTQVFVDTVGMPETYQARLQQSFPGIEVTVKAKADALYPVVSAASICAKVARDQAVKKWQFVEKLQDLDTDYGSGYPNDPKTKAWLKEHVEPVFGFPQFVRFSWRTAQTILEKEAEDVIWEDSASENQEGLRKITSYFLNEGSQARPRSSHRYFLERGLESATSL
active: [12] -0.303
inactive: [1] 0.106 | [2] -0.134 | [3] -0.045 | [4] -0.032 | [5] 0.011 | [6] 0.156 | [7] -0.028 | [8] 0.029 | [9] -0.023 | [10] -0.001 | [11] -0.111 | [13] -0.025 | [14] 0.024 | [15] -0.159 | [16] -0.047 | [17] 0.056 | [18] 0.038 | [19] -0.003 | [20] 0.059

SCD (UniProt O00767)
UniProt O00767, sequence (O00767 whole entry, looked up): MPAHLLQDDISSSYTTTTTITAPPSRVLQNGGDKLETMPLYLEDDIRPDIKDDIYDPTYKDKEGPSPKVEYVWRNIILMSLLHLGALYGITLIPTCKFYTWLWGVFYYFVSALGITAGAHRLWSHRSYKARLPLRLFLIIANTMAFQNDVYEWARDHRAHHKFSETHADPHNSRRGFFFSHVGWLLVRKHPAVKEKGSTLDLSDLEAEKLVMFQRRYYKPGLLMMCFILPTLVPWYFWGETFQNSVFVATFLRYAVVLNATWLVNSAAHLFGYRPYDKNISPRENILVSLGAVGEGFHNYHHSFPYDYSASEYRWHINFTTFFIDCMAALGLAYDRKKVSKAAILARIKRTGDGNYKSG
inactive: [1] 0.024 | [2] -0.2 | [3] -0.06 | [4] -0.068 | [5] 0.007 | [6] -0.061 | [7] -0.07 | [8] -0.119 | [9] -0.028 | [10] -0.319 | [11] -0.153 | [12] 0.109 | [13] -0.063 | [14] -0.007 | [15] -0.026 | [16] -0.019 | [17] 0.013 | [18] 0.034 | [19] 0.075 | [20] 0.019

RPS3A (UniProt P61247)
inactive: [1] -0.064 | [2] 0.022 | [3] -0.182 | [4] 0.196 | [5] -0.09 | [6] 0.175 | [7] 0.016 | [8] 0.029 | [9] 0.044 | [10] -0.072 | [11] 0.243 | [12] -0.031 | [13] 0 | [14] 0.201 | [15] 0.099 | [16] -0.033 | [17] -0.127 | [18] -0.045 | [19] 0.096 | [20] -0.058

RETSAT (UniProt Q6NUM9)
UniProt Q6NUM9, sequence (Q6NUM9 whole entry, looked up): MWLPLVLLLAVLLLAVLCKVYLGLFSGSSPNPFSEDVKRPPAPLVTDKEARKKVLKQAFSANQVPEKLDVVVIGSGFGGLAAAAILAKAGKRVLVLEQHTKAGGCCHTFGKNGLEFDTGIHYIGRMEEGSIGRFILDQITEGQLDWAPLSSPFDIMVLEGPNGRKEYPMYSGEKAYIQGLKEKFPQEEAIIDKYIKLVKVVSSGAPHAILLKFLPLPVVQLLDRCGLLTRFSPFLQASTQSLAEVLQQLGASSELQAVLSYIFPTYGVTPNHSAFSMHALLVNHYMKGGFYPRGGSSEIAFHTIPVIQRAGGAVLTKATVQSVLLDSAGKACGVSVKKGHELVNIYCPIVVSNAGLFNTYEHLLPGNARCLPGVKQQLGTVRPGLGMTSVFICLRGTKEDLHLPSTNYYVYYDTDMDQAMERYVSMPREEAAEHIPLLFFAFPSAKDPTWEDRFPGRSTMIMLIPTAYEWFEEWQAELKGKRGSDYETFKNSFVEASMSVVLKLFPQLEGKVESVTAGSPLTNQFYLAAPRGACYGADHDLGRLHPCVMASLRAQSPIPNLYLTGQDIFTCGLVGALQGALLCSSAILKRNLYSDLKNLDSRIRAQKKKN
inactive: [1] -0.038 | [2] 0.005 | [3] -0.129 | [4] -0.003 | [5] 0.083 | [6] 0.284 | [7] -0.103 | [8] 0.036 | [9] 0.147 | [10] -0.008 | [11] -0.011 | [12] -0.034 | [13] 0.154 | [14] -0.076 | [15] -0.001 | [17] 0.045 | [18] -0.002 | [19] -0.052 | [20] 0.182
active: [16] 0.511

RPAIN isoform 8 (UniProt Q86UA6)
UniProt Q86UA6, sequence (Q86UA6 whole entry, looked up): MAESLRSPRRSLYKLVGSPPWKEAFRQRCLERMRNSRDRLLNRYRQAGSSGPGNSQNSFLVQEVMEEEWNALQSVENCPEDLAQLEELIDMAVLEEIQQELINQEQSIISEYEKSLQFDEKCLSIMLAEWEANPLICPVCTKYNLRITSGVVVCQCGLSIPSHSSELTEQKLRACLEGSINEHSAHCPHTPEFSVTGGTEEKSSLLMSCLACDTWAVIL
inactive: [1] -0.024 | [2] 0.144 | [3] 0.385 | [4] -0.039 | [5] 0.123 | [7] 0.07 | [8] 0.078 | [9] -0.04 | [10] -0.155 | [11] -0.064 | [15] -0.043 | [17] -0.022 | [18] -0.142 | [19] -0.042
